Measured values reported in PubChem BioAssay (Tox21).
Results filed as inconclusive are left out. Calls of active or inactive are those of the source. The call rests on the fitted dose curve; in most records, active means well fitted activation curve with a large enough effect in the repeat runs; inconclusive means weak or mixed curves; inactive means no such curve, though single readings can be large or run the other way.

Assay: qHTS assay to identify small molecule agonists of the estrogen related receptor signaling pathway with the pleiotropic PPARgamma coactivator (PGC) (AID 1224823)
Settings: ERR/PGC reporter cell line, luciferase agonist mode; series mostly up to 46.1 µM; activation: at the top concentration
Source text: National Center for Advancing Translational Sciences [NCATS]
NIH Chemical Genomics Center [NCGC]
U.S. Environmental Protection Agency [EPA]
National Institutes of Environmental Health Sciences [NIEHS]
National Toxicology Program [NTP]
Estrogen related receptors (ERRs), the first orphan nuclear receptors discovered, play an important role in the control of cellular energy metabolism. ERRs are required for high-energy production in response to the environmental challenges. The pleiotropic PPARgamma coactivator (PGC) is a major partner of ERR and a key regulator in energy homeostasis. Together they have been implicated in the etiology of metabolic disorders such as Type 2 diabetes and metabolic syndrome. ERR-alpha was also identified as an adverse marker for breast cancer progression; ERR-alpha-positive tumors have a poor prognosis. To screen and to identify environmental compounds that perturb the PGC/ERR signaling pathways could provide valuable information for potential therapeutic or preventive measures in the treatment of metabolic disease. For identifying PGC/ERR agonists, PGC/ERR cell line (provided by NTP) has been used to screen LOPAC library.
The PGC/ERR cells were dispensed at 2,000 cells/5 ul/well in 1536-well white plates using a Multidrop dispenser. After the assay plates were incubated at a 37 C/5% CO2 incubator for 6 hours, 23 nL of compounds dissolved in DMSO, positive and negative controls or DMSO only was transferred to the assay plate by a pin tool. The plates were incubated at 37 C for 18 hours. 4 ul/well of One-Glo reagent was added into the assay plates using a Flying Reagent Dispenser. After 30 min incubation at room temperature, the luminescence intensity in the plates was measured using a ViewLux plate reader.
On the % scale 0 is the no-effect control and ±100 the full control effect; potency means the concentration at half of the fitted maximal effect.

Compound | activation | Potency
CN1CC[C@@]2(C)c3cc(OC(=O)Nc4ccccc4)ccc3N(C)[C@@H]12 | 16.4% (inactive) | 
NC(CP(=O)(O)O)C(=O)O (stereo not given) | -1.99% (inactive) | 
CO/C=C(/C(=O)OC)c1ccccc1Oc1cc(Oc2ccccc2C#N)ncn1 | -15.6% [at 92.2 µM] (inactive) | 
CC12NC(Cc3ccccc31)c1ccccc12 (stereo not given) | -4.44% (inactive) | 
NC(CCP(=O)(O)O)C(=O)O (stereo not given) | -0.815% (inactive) | 
C[C@@H]1O[C@H](C[N+](C)(C)C)C[C@H]1O | 9.79% (inactive) | 
NC(=O)CN1CC(O)CC1=O (stereo not given) | -3.52% (inactive) | 
c1ccc2c(c1)[I+]c1ccccc1-2 | -4.95% (inactive) | 
CC(C)(C)c1o[nH]c(=O)c1CC(N)C(=O)O (stereo not given) | 3.12% (inactive) | 
Clc1cc(I)cc(Cl)c1NC1=NCCN1 | 3.36% (inactive) | 
N[C@@]1(C(=O)O)CC[C@@H](C(=O)O)C1 | -1.52% (inactive) | 
COc1ccc2[nH]cc(CCN)c2c1 | -4.42% (inactive) | 
C[N+]1(C)CCOC(O)(c2ccc(-c3ccc(C4(O)C[N+](C)(C)CCO4)cc3)cc2)C1 (stereo not given) | 6.38% (inactive) | 
Cc1nccc2c1[nH]c1ccccc12 | -13% (inactive) | 
CNc1ccc2oc(C[C@H]3O[C@@]4(CC[C@H]3C)O[C@H]([C@H](C)C(=O)c3ccc[nH]3)[C@H](C)C[C@H]4C)nc2c1C(=O)O | -33.5% (inactive) | 
CNCCc1c[nH]c2ccc(O)cc12 | 1.35% (inactive) | 
Cc1[nH]c2ccc(O)cc2c1CCN | -4.67% (inactive) | 
CS(=N)(=O)CC[C@H](N)C(=O)O (stereo not given in full) | 3.76% (inactive) | 
C[C@H]1C2Cc3ccc(O)cc3[C@@]1(C)CCN2CC1CC1 | -0.535% (inactive) | 
CC(=O)NCCc1c[nH]c2ccccc12 | 1.83% (inactive) | 

Compound | activation | Potency
CCNC(=O)[C@H]1O[C@@H](n2cnc3c(N)ncnc32)[C@H](O)C1O (stereo not given in full) |  | 168 nM (active)
CC1OC1P(=O)(O)O (stereo not given) | -7.33% (inactive) | 
C[N+]1(C)CCC(OC(=O)C(c2ccccc2)c2ccccc2)CC1 | -4.23% (inactive) | 
CCCN1CCC[C@@H](c2cccc(O)c2)C1 | 1.53% (inactive) | 
O=C1/C(=C/c2ccccc2)C[C@@]2(O)[C@H]3Cc4ccc(O)c5c4[C@@]2(CCN3CC2CC2)[C@H]1O5 | -35% (inactive) | 
NC1CCc2cc(O)c(O)cc2C1 (stereo not given) | -3.74% (inactive) | 
CCn1cnc2c(Nc3cccc(Cl)c3)nc(N[C@@H]3CCCC[C@@H]3N)nc21 | 2.27% (inactive) | 
CC[C@@]1(O)C(=O)OCc2c1cc1n(c2=O)Cc2cc3ccccc3nc2-1 | -13.1% (inactive) | 
CC(C)Oc1cccnc1N(C)C1CCN(Cc2ccccc2)CC1 | -7.71% (inactive) | 
O=S1(=O)N(CCN2CC=C(c3c[nH]c4cc(F)ccc34)CC2)c2cccc3c2N1CCC3 | -21.7% (inactive) | 
CCN(CC)c1ncnc2c1ncn2[C@@H]1O[C@H](COP(=O)(O)OP(=O)(O)C(Br)(Br)P(=O)(O)O)[C@@H](O)[C@H]1O | 4.17% (inactive) | 
CCCN1CCc2cc(O)cc3c2[C@H]1Cc1ccc(O)c(O)c1-3 | 4.55% (inactive) | 
CCCN1CCC[C@H](c2cccc(O)c2)C1 | 6.27% (inactive) | 
O=C(Nc1ccccc1-c1ccc(Cl)cc1)c1cccnc1Cl | -0.337% [at 92.2 µM] (inactive) | 
Clc1ccc(C(c2ccc(Cl)cc2)n2cc[n+](CC(OCc3ccc(Cl)cc3Cl)c3ccc(Cl)cc3Cl)c2)cc1 (stereo not given) | -24.3% (inactive) | 
COc1ccc(CNC(=O)/C=C/c2ccc3[nH]cc(CCN(C)C)c3c2)cc1 | 3.33% (inactive) | 
CCCN1CCO[C@@H]2c3cc(O)ccc3OC[C@H]21 | -4.91% (inactive) | 
COc1ccc2c(c[n+](C)c3c4cc5c(cc4ccc23)OCO5)c1OC | -32.8% (inactive) | 
NCCc1ccc(S(=O)(=O)F)cc1 | -3.47% (inactive) | 
Cn1cnc(CCN)c1 | 1.07% (inactive) | 
